From PubChem BioAssay
HCV inhibitor: HCV inhibition; Huh7.5.1 HCVcc-Cre infection, luciferase reporter, 44 h; Potency, µM (series often up to 41.8 µM), without a hit: top-dose activity change, negative = inhibition, hits mostly inhibitors; 340,000 compounds, 3.4% hits; further: potency means the concentration at half of the fitted maximal effect; on the % scale 0 is the no-effect control and ±100 the full control effect
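Luciferase read-out (15 sec integration) after a 15 min room-temperature substrate step quantifies HCVcc-Cre infection. Cells, 1,000 per well, had compound added 4 h post-plating, then virus at ~0.5 moi, and were cultured 44 h.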
AMA1-RON2 inh: disrupts binding of P. falciparum AMA1 to RON2; 360,000 compounds, 0.2% hits; Potency, µM (series often up to 58.2 µM), for the others: at the top dose activity change, negative = inhibition, most hits filed as inhibitors; AlphaScreen AMA1-biotinylated RON2 peptide binding;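 further: potency means the concentration at half of the fitted maximal effect; 0% = vehicle wells and -100% = peptide control; nearly all actives have a fitted effect of over 45% in size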
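AMA1 (3D7) with his tag at 25 nM final met compounds first, then biotinylated RON2 peptide at 25 nM; detection used donor plus acceptor beads, 10 µg/mL apiece, read by AlphaScreen after 30 min at room temperature.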
Shiga toxin inh: inhibitors of Shiga toxin in Vero cells. AID 2315. Vero cells, Shiga toxin protein synthesis inhibition reporter. inhibition, % at 38.7 µM. 290,000 compounds, 9.2% hits; in the data active means inhibition mostly above about 28%, no sharp cut-off; inactive means mostly below about 43%; further: 0% is about no effect
Cycloheximide cs: affects cycloheximide protein synthesis inhibition readout, counter-screen. max response, %. 300,000 compounds, 12% hits. cell reporter, cycloheximide protein synthesis inhibition counterscreen; in the data active means max response mostly above about 13%, no sharp cut-off; inactive means mostly below about 14%; further: read at 38.3 µM for the half of the compounds with a filed dose; 0% is about no effect
Pf growth 48h: P. falciparum growth inhibition at 48 hours (one generation); Potency, µM (doses to about 28.7 µM), without a hit: top-dose activity change, negative = inhibition, hits mostly inhibitors; 310,000 compounds, 5.9% hits; P. falciparum luciferase growth in erythrocytes, 48 h; further: potency means the concentration at half of the fitted maximal effect; on the % scale 0 is the no-effect control and ±100 the full control effect
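Luciferase-expressing parasites in RBCs, 2% Hct / 0.1% parasitemia final; RPMI 1640 + 0.5% Albumax; 37 C, 5% CO2, one generation; luminescence read-out, lower signal = inhibition.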
Pf growth 96h: inhibits malaria parasite growth, 96 h. P. falciparum luciferase reporter growth, 96 h. Potency, µM (top dose mostly 28.7 µM), inactives show top-dose activity change, negative = inhibition, hits mostly inhibitors. 320,000 compounds, 6.9% hits; further: potency means the concentration at half of the fitted maximal effect; on the % scale 0 is the no-effect control and ±100 the full control effect
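Two-generation exposure (96 h) targets delayed-death phenotype. Reporter parasites carrying integrated firefly luciferase, in red cells at 2% hematocrit and 0.05% parasitemia final, kept at 37 C, 5% CO2; luminescence loss indicates inhibition.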
* marks the source's active call; other numbers are inactive results; ? = inconclusive; . = no result given; + = active, no number. Sampled rows, rich in hits. Any-hit rate of the full collection: about 21%. Unless noted, the call rests on the fitted dose curve; in most records, active means well fitted curve in the direction sought with a large enough effect; inconclusive means small, poorly fitted or top-dose-only effect, or another doubt; inactive means no such curve, though single readings can be large; an effect the other way counts as inactive or inconclusive.

SMILES	HCV inhibitor	AMA1-RON2 inh	Shiga toxin inh	Cycloheximide cs	Pf growth 48h	Pf growth 96h
CCC(C)CCN1C(N(C)C)=NC[C@@H]1CC(C)C (stereo partly specified)	?	24%	.	.	13µM*	?
O=C(N/N=C/c1ccc(F)cc1)c1sccc1OCc1ccc(F)cc1	?	5%	51	13	-28%	?
Cn1c(SCC(=O)c2ccc3c(c2)Cc2ccccc2-3)nnc1-c1cccc(N)c1	-17%	2%	14	20*	?	?
COc1cccc(NC(=O)CN(C)C(=O)c2ccc(COc3ccccc3)o2)c1	0%	-5%	.	.	15µM*	15µM*
Cn1c(SCc2ccccc2)nnc1-c1cccs1	10%	-3%	81*	32*	43%	-9%
COc1cccc(/C=C2\SC(=S)N(CC3CCCO3)C2=O)c1 (stereo unspecified)	-10%	?	38*	26*	-2%	20%
Cc1cc(C)nc(Nc2ccc(O)cc2)n1	1%	-4%	41	24*	.	6%
CN(CCCNC(=O)CCc1cn(C)c2ccccc12)C1CCCCC1	-29%	2%	-4	-1	-10%	12%
COc1ccccc1CNS(=O)(=O)c1cc(C(=O)N(C)Cc2cccnc2)c(Cl)cc1Cl	?	-9%	.	.	.	.
Cc1ccc(C(=O)COC(=O)c2nc(Cl)ccc2Cl)cc1	2%	9%	.	.	.	.
CCCC[C@@H]1CCCO[C@@](C(=O)NCC2CC2)(C(F)(F)F)C1	.	.	-7	-4	.	.
C=CCc1cccc(CNc2nc3ccccc3n2CCN2CCOCC2)c1O	2%	-4%	-25	-2	3.7µM*	.
COc1ccccc1-c1ocnc1C(=O)N1CCN(S(=O)(=O)c2ccc(NC(C)=O)cc2)CC1	-2%	-4%	-13	-5	-15%	-15%
Cc1cc(C)n2nc(SCc3nc4ccccc4[nH]3)nc2n1	0%	-1%	+	14	45%	7.4µM*
COc1cc(C)nn1-c1ccc(Cl)cc1	11%	3%	-4	-3	11%	22%
CC1(C)NC(=O)N(CC(=O)N2CCN(c3cccc(Cl)c3)CC2)C1=O	3%	10%	.	.	7%	27%
C/C(=N\NC(=O)c1c(Cl)c(C)nn1C)c1cccc(NC(=O)C2CCCC2)c1	?	18%	38	14*	-23%	?
COc1ccc(C2=NN(CN3C(=O)C(=O)c4ccccc43)C(c3ccc(C)cc3)C2)cc1 (stereo unspecified)	-23%	-5%	78*	25*	.	?
COc1ccccc1Nc1nnc(Cc2ccccc2)c(=O)[nH]1	-12%	6%	-2	-2	22%	12µM*
CC1CN(C(=S)Nc2ccccc2)C(C)CN1C=O (stereo unspecified)	-3%	-2%	.	.	.	.
Cc1ccc(S(=O)(=O)N2CCOCC2)cc1NS(=O)(=O)c1ccc(F)c(F)c1	11%	-2%	.	.	-25%	-24%
O=C1CCCc2nc(NCc3ccco3)ncc21	6%	0%	23	-2	31%	27%
CC(=O)NC12CC3CC(C1)CC(C(=O)OCC(=O)Nc1c(F)cccc1F)(C3)C2	7%	-14%	.	.	?	6.6µM*
O=C(OC[C@@H](O)CO)c1ccccc1Nc1ccnc2cc(Cl)ccc12	.	.	.	.	?	1.6µM*
Clc1ccc2c(NNc3ccccc3Cl)ccnc2c1	-1%	?	-22	-3	?	?
SMILES	HCV inhibitor	AMA1-RON2 inh	Shiga toxin inh	Cycloheximide cs	Pf growth 48h	Pf growth 96h
COCCN1Cc2cc3cc(C)ccc3nc2SC1=Nc1ccc(OC)cc1	-20%	?	64*	15*	?	-22%
COC(=O)C1C2CC(=O)C(C2)C1C(=O)OC (stereo unspecified)	0%	4%	.	.	.	.
COc1ccc(CCNc2ncnc3cc(OC)c(OC)cc23)cc1OC	10µM*	-1%	-13	-2	13µM*	-16%
Cc1cc(=O)[nH]c(SCc2csc(-c3ccccc3)n2)n1	4%	12%	24	20*	10%	45%
COc1ccccc1C(=O)Nc1ccccc1N1CCN(S(C)(=O)=O)CC1	4%	-3%	7	1	?	60%
Cn1ccsc1=NC(=O)c1ccc(Cl)c([N+](=O)[O-])c1	-9%	6%	53*	16*	6%	1%
O=C(N/C=N/O)C1=NOC(CNc2ncc(C(F)(F)F)cc2Cl)C1 (stereo unspecified)	3%	4%	-5	9	.	-2%
CCCc1nnc(NC(=O)CCC(=O)N2CCN(CCOc3ccc(C)cc3)CC2)s1	?	6%	-20	1	10µM*	?
CC(C)(C)c1cc(NC(=O)C2(C)CCN2C(=O)C2(c3ccccc3)CC2)no1 (stereo unspecified)	.	-5%	.	.	.	.
CCc1nnc(NS(=O)(=O)c2ccc(NC(=O)c3ccc(C#N)cc3)cc2)s1	9%	-9%	3	-1	?	10µM*
COc1ccc(-c2nc(N3CCN(S(=O)(=O)c4ccc(F)cc4)CC3)c3ccccc3n2)cc1	.	.	37	16	.	.
C=CCOC(=O)C1=C(C)NC(C)=C(C(=O)OCC=C)C1c1cn(-c2ccccc2)nc1-c1ccco1	11%	0%	-12	-3	?	3.7µM*
COC(=O)c1ccccc1NC(=O)c1cccc(NC(=O)c2ccc(Br)o2)c1C	?	0%	10	-2	?	3%
O=C(c1[nH]c(C(F)(F)F)nc1-c1ccccc1)N1CCN(c2ncccc2C(F)(F)F)CC1	.	1%	.	.	.	.
Cn1c(=O)n(C)c2cc([N+](=O)[O-])c(N3CCN(C(=O)c4ccccc4Br)CC3)cc21	13µM*	-3%	-13	9	-16%	9%
CCOC(=O)CSc1nc2c(c(=O)[nH]c(=O)n2C)n1CCc1ccccc1	-22%	2%	-22	-7	6%	?
CCOC(=O)CC1(C)NC(=O)c2c(C)sc(C(=O)OCC)c2N1 (stereo unspecified)	-8%	8%	-11	-5	0%	27%
Cc1c(C(=O)NCc2ccc3c(c2)OCO3)cccc1[N+](=O)[O-]	9%	-15%	-3	-1	19%	290%
O=C1CCN(CCc2ccccc2)CCN1[C@H](CO)c1ccccc1	18%	-2%	-4	-1	?	?
CC12CCC(C1)C(C)(C)C2=O (stereo unspecified)	.	.	.	.	5%	-8%
Cc1c(C)n2c(SCC(=O)Nc3ccc4c(c3)OCCO4)nnc2[nH]c1=O	10%	-12%	.	.	9.3µM*	?
COc1ccc(S(=O)(=O)N2CCc3ccccc32)cc1C(=O)Nc1cccnc1	-13%	24%	-2	-3	?	2.9µM*
C/C(=N\NC(=O)Cn1nc(C)cc1C)c1ccc([N+](=O)[O-])cc1	14%	25%	-9	1	16%	45%
COc1ccc(NS(=O)(=O)c2cc(NC(=O)c3ccc(C)o3)ccc2N2CCCCC2)cc1	?	-5%	-7	-2	9.3µM*	?
